# This is a sample that favours compounds with a hit; in the whole collection about 3.5% have one here.
# MITF primary = human MITF inhibition, primary screen; O75030; AlphaScreen MITF homodimerization, bead proximity signal; inhibition, % at 2.6 µM; hit rate 0.91% among 650,000; in the data active = inhibition above about 50%;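 also: 0% = vehicle wells with protein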
# Target sequence (O75030 whole entry, looked up): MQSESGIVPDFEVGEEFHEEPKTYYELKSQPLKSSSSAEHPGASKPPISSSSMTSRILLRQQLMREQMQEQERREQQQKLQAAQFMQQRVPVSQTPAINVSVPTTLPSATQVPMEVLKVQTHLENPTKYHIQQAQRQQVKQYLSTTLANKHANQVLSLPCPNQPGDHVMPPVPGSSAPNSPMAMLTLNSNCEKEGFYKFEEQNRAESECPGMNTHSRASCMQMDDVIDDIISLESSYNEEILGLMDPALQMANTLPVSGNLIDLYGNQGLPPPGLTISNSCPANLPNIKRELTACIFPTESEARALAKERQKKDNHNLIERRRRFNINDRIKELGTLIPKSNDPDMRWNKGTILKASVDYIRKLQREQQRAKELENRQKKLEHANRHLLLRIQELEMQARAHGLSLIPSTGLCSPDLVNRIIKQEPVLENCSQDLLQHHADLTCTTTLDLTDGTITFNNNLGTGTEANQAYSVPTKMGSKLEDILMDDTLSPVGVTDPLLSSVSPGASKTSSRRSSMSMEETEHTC
# FBW7 activator = activators of human E3 ligase FBW7; Q969H0; AlphaScreen FBW7–phospho-cyclin E peptide binding, activator screen; normalized activity (activation), % at 26.1 µM; hit rate 0.13% among 650,000; AID 1259310; in the data active = normalized activity above about 1.9%;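 also: purified mutant Fbw7 with reduced substrate affinity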
# GPR151 activ = activates the human receptor GPR151. hit rate 1% among 650,000. PathHunter beta-arrestin GPR151 cells, luminescence. Q8TDV0. activation, % at 11.2 µM; in the data active = activation above about 4.9%;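 also: 0% = median of compound wells and 100% = cells with positive control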
# TEAD-YAP inh = TEAD-YAP interaction inhibition; HEK-TIYL cells, TEAD-Gal4/YAP UAS-luciferase luminescence; inhibition, % at 9.12 µM; hit rate 1.4% among 640,000; AID 1259422; in the data active = inhibition above about 32%;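 also: 0% = median of test compound wells and 100% = reference inhibitor wells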
# An asterisk follows results filed as active.
SMILES,MITF primary,FBW7 activator,GPR151 activ,TEAD-YAP inh
O=C1CCC(CCC(=O)N2CCN(C(=O)c3ccco3)CC2)(Cc2ccccc2)N1 (stereo not drawn),9,0,1,-31
Nc1c(C(=O)Nc2cccc(Br)c2)sc2nc3c(c(-c4cccs4)c12)CCCC3,-14,0,0,-5
COc1ccc(Nc2nc(C)cc(NCc3cccc(C(F)(F)F)c3)n2)cc1,6,0,0,38*
CCC(=O)n1c(=O)oc2ccc(Cl)cc21,-11,0,0,-10
CC(C)OC1(C(F)(F)F)NC(=O)N(c2cccc(C(F)(F)F)c2)C1=O (stereo not drawn),13,0,2,3
CC1=C(C(=O)OCc2ccccc2)C(c2cccc([N+](=O)[O-])c2)C2=C(CC(c3ccccc3)CC2=O)N1 (stereo not drawn),-4,0,0,56*
COc1ccccc1N1CCN(C(=O)c2c(-c3ccccc3)noc2C)CC1,-4,0,2,44*
COc1cc(C2C(C#N)=C(N)Oc3c2ccc2ccccc32)ccc1O (stereo not drawn),2,0,2,58*
CCOC(=O)c1c(NC(=O)COc2c(C)cc(Cl)cc2Cl)sc2c1CCCC2,-5,0,0,0
Cc1c(C(=O)Nc2cnc3ccccc3c2)sc2nc(C)n(C)c(=O)c12,-4,0,-1,-10
CCOC(=O)C1CCN(c2c(NCc3ccc(Cl)cc3)c(=O)c2=O)CC1,1,0,-1,67*
C/C(=N\NC(N)=S)c1cc(Cl)sc1Cl,6,1,0,33*
CC(=O)NC(=S)NNC(=O)c1ccccc1OCc1ccccc1,0,-1,-2,63*
O=C(NC1CCCCC1)c1ccc2c(c1)OCO2,-1,0,0,-18
NNc1nc(-c2ccc(O)c(O)c2)cs1,103*,0,0,6
O=C(NCc1ccccc1)c1ccc2nc(Nc3ccc(-n4ccnc4)cc3)sc2c1,9,0,3,36*
O=C(COc1ccccc1Br)Nc1nccs1,13,0,-9,75*
O=S(=O)(N/N=C/c1c[nH]c2ccccc12)c1ccc(Cl)cc1,-4,0,2,2
CCc1ccccc1N(CC(=O)N1CCN(C)CC1)S(=O)(=O)c1ccc(C)cc1,9,0,-1,2
O=C(NCc1cccnc1)c1cnc(N2CCN(c3ccccn3)CC2)c2ccccc12,-8,0,0,39*
Cc1ncn(-c2ccc(Nc3ncc4cccc(-c5ccn(C)n5)c4n3)cc2)n1,38,1,-1,62*
COc1cc(NC(=O)c2sc3ncnc(N(C)c4ccccc4)c3c2C)cc(OC)c1OC,8,0,0,50*
COc1ccccc1NS(=O)(=O)c1c(C)cc(C)cc1C,-1,0,2,-6
COC(=O)C1=CN(C(C)C)C=C(C(=O)OC)C1c1cccc(OC)c1,8,1,1,6
COc1ccc(C(NC(=O)C(C)C)c2ccc3cccnc3c2O)cc1OC (stereo not drawn),62*,-2,1,90*
SMILES,MITF primary,FBW7 activator,GPR151 activ,TEAD-YAP inh
c1nc(Nc2ccc(N3CCOCC3)cc2)c2[nH]c(NCCN3CCOCC3)nc2n1,15,0,-2,7
Cc1nnc(SCC(=O)N2c3cc(C)c(C)cc3-c3c(ssc3=S)C2(C)C)s1,17,0,0,3
Cc1cc2nccc(NC(=O)CSc3ccccc3)n2n1,-12,2.1*,3,4
COC(=O)c1cnc(Nc2cc(Cl)ccc2OC)c2ccccc12,15,0,-1,1
C=CCn1c(SCC(=O)Nc2ccc(OCC)cc2)nc2sc(CC)cc2c1=O,1,0,1,-3
O=C(NCc1nc(NCCCc2ccccc2)c2ccccc2n1)c1ccsc1,-9,0,0,34*
Cc1ccc(/C=C2/NC(=O)N(Cc3ccccc3F)C2=O)cc1,24,0,0,5
COCCNc1c(-c2ccccc2)nc2ccc(C)cn12,5,0,-1,-24
COc1ccc(Nc2nccc(NCc3cccc(C(F)(F)F)c3)n2)cn1,-13,0,0,9
O=C(c1cc(COc2ccc3ncccc3c2)on1)N1CCC(N2CCSCC2)CC1,-10,0,1,43*
COc1cccc(-n2c(SCC(=O)Nc3ccc(C(C)C)cc3)nc3n[nH]c(C)c3c2=N)c1,-1,0,-1,37*
CCOC(=O)C(C)Oc1cc(Br)c(C=O)cc1OC (stereo not drawn),4,0,0,4
CC(=O)NC(c1cccs1)c1cc([N+](=O)[O-])c2cccnc2c1O (stereo not drawn),79*,0,0,-14
O=C(c1ccccc1F)N1CCN(Cc2ccccc2)CC1,3,0,-1,8
Cc1ccsc1/C=C(/C#N)C(=O)NCc1ccccc1,8,0,-1,-11
Cc1cc(NC(=O)CSc2nc3ccccc3c(=O)[nH]2)no1,2,0,1,55*
CN1C(=O)S/C(=C/c2ccc(OCc3cccc(C(=O)O)c3)cc2)C1=O,11,1,2,-30
Cn1c(=O)c2[nH]c(Nc3cccc(C(F)(F)F)c3)nc2n(C)c1=O,16,0,1,45*
CCCCOC(=O)Nc1nnc(C(C)C)s1,13,0,0,-58
CCOC(=O)CCSCC(=O)Nc1nccs1,-4,0,-1,6
C=CCOC(=O)c1[nH]c2c(c1C)C(=O)CC(c1cccs1)C2 (stereo not drawn),-9,0,1,49*
CC(=O)Nc1ccc(-c2nc3cc(Cl)ccc3c(=O)o2)cc1,1,0,-1,-4
Cc1nc(C(C)NC(=O)c2cc(COc3ccc(F)cc3F)on2)cs1 (stereo not drawn),9,2.0*,0,-4
Cc1ccccc1-n1ncc2c(NCc3ccc(F)cc3)ncnc21,1,0,0,-4
Cc1cccc(OCC(=O)N2CCN(c3cc(N4CCCC4)ncn3)CC2)c1C,8,0,-1,-9
SMILES,MITF primary,FBW7 activator,GPR151 activ,TEAD-YAP inh
Cc1ccc(NC(=O)CSc2nc3ccccc3c(=O)n2NC(=O)c2ccc(F)cc2)cc1,7,1,-4,41*
CC1CCCCC1NC(=O)Cn1c2ccccc2n2c(=O)n(CC(N)=O)nc12 (stereo not drawn),8,0,3,-2
Nc1nc(F)cc(Oc2ccccc2)n1,4,0,-1,10
Cc1ccccc1C(=O)O/N=C(\N)c1ccccn1,9,0,-8,49*
CCCCOc1ccccc1NC(=O)Cn1c(-c2nonc2N)nc2ccccc21,-5,0,-1,54*
CC(Oc1cccc(Cl)c1)C(=O)Nc1ccc(F)c([N+](=O)[O-])c1 (stereo not drawn),9,0,0,34*
COC(=O)Cc1ccc(NC(=O)c2ccc(C(C)(C)C)cc2)cc1,-11,0,1,71*
COc1ccc(S(=O)(=O)Nc2ccc(OC)c(OC)c2)cc1C,5,0,0,26
O=C(Cc1ccc(-n2cccc2)cc1)NCc1ccc(F)cc1,5,0,1,60*
CCC(C)NS(=O)(=O)c1ccc(Cc2ccc(S(=O)(=O)NC(C)CC)cc2)cc1 (stereo not drawn),6,0,1,34*
COCCCN1C(=O)c2[nH]nc(-c3ccccc3O)c2C1c1cccc(O)c1 (stereo not drawn),11,0,0,3
O=C(Nc1ccncc1)c1ccc(COc2ccccc2Cl)cc1,16,1,-4,60*
COc1ccc(Cc2noc(-c3ccc([N+](=O)[O-])cc3)n2)cc1,11,0,0,11
Cc1ccc(OCC(=O)Nc2nccs2)cc1C,9,0,-1,75*
